Results on four compounds are retold here after PubChem BioAssay.

Assay [1] relates to Wnt5a (protein binding on small-molecule microarray). Nature of the assay: Wnt5a binders on small-molecule microarray, primary screen, biophysical, 635/667 nm fluorescence (AID 1142).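 Note: fluorescence read at 667 nm with signal to noise per printed feature.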 As to conditions: 635 nm fluorescence, higher = more signal.
Assay [2] in a line: cell viability in Huh7 cells, primary screen, cytotoxicity control for HCV replication inhibitor project, CellTiter-Glo luminescence, basal, 48 h (AID 1143).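 Note: Huh7 hepatoma cells carrying a hepatitis C replication reporter with no stimulus; test concentration not given here.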 As to conditions: Huh7 HCV replicon, higher = more signal, called active from +8 up or from −8 down. On the technique in general: Cellular ATP, detected with luciferase, serves as a proxy for viable cell number.
Assay [3] can be described thus: CREB reporter modulators without forskolin, primary screen, cell-based, PC12, CRE-LacZ reporter, unstimulated (AID 1145). As to conditions: no forskolin, luminescence, 4.5 h, higher = more signal, called active from +8 up or from −8 down.
Assay [4] is described as follows: CREB reporter modulators under forskolin, primary screen, cell-based, PC12, CRE-LacZ reporter, forskolin-stimulated (AID 1146).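 Note: PC12 cells with 6xCRE LacZ reporter stimulated by forskolin 10 µM; beta-galactosidase reporter signal reflecting CREB driven transcription.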 As to conditions: luminescence, 4.5 h, higher = more signal, called active from +8 up or from −8 down.
Assay [5] addresses Streptavidin (Streptomyces avidinii) (UniProt P22629). Nature of the assay: streptavidin binders on small-molecule microarray, primary screen, artefact control for SMM compound annotation, biophysical, 635/667 nm fluorescence (AID 1147).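 Note: signal reflects streptavidin binding to arrayed compounds as a control protein.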 The settings on record: streptavidin binding, higher = more signal.
A short description of assay [6]: small-molecule binders of probe aInhba, primary screen, biochemical, small-molecule microarray, 635/667 nm fluorescence (AID 1148).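 Note: score merges 667nm spot fluorescence with signal-to-noise for antibody binding to printed compounds.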 The settings on record: higher = more signal.
The target in assay [7] is Torsin-1A (Homo sapiens) (UniProt O14656). The experiment in a line: torsin A binders from cell lysate, primary screen, small-molecule microarray, wild-type, 635/667 nm (AID 1149). The settings on record: COS7 hTOR1A-WT lysate, 635 nm fluorescence, higher = more signal.
Assay [8] has the same target. Nature of the assay: small-molecule binders of mutant TOR1A in lysate, primary screen, cell lysate, small-molecule microarray, COS7 lysate, 635/667 nm fluorescence (AID 1150).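 Note: score pools 667 nm emission and signal to noise measuring lysate protein binding.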 The settings on record: COS7 hTOR1A mutant lysate, 635 nm fluorescence, higher = more signal.
Assay [9] relates to Sonic hedgehog protein (Shh). The experiment in a line: small-molecule binders of Shh protein, primary screen, biochemical, small-molecule microarray, 635/667 nm fluorescence (AID 1151).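 Note: Shh protein binding to compounds spotted on small-molecule microarray slides; score combines spot fluorescence intensity with signal-to-noise across triplicate slides.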 As to conditions: small-molecule microarray binding, 635 nm fluorescence; higher = more signal.
Assay [10] in a line: E. coli DRC41 culture turbidity changes, primary screen, E. coli filamentation inducer project, strain DRC41, OD650, 48 h (AID 1152).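 Note: E. coli MC1000 strain DRC41 lacking acrAB efflux pump and sulA.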 As to conditions: E. coli DRC41 (acrAB sulA), higher = more signal, called active from +8 up or from −8 down.
Assay [11] is described as follows: small-molecule binders of probe aLefty1, primary screen, biochemical, small-molecule microarray, 635/667 nm fluorescence (AID 1153).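 Note: score merges spot fluorescence with signal-to-noise ratio from the scanned slide images.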 As to conditions: higher = more signal.
The nature of assay [12]: PSAC antagonists in infected red cells, primary screen, cell-based, P. falciparum Indochina, OD700, 1 h (AID 1154). As to conditions: P. falciparum Indochina infected RBC osmotic lysis, higher = more signal, called active from +8 up or from −8 down.
Assay [13] is described as follows: PSAC antagonists in infected red cells, primary screen, cell-based, P. falciparum Indochina, OD700, 2 h (AID 1155).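 Note: lysis reports solute entry through the parasite surface anion channel PSAC; channel blockers reduce lysis of infected cells.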 As to conditions: P. falciparum Indochina infected erythrocytes, osmotic lysis OD700; higher = more signal, called active from +8 up or from −8 down.
Assay [14] can be described thus: osmotic lysis modulators in infected erythrocytes, primary screen, PSAC antagonist project, cell-based, P. falciparum Indochina, OD700, 3 h (AID 1156). The settings on record: higher = more signal, called active from +8 up or from −8 down.
Assay [15] can be described thus: PSAC antagonists in infected red cells, primary screen, cell-based, P. falciparum Indochina, OD700, 18 h (AID 1157). The settings on record: P. falciparum Indochina infected erythrocytes, osmotic lysis OD700, 18 h; higher = more signal, called active from +8 up or from −8 down.
Assay [16] can be described thus: modulators of S6 phosphorylation in cells, primary screen, cell-based, A549, cytoblot, luminescence, serum-stimulated (AID 1158).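 Note: serum-stimulated A549 lung adenocarcinoma cells; signal is phosphorylated S6 detected by cytoblot immunostaining with HRP secondary.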 As to conditions: A549 phospho-S6 cytoblot, 5 h, higher = more signal.
Assay [17] deals with NADPH oxidase 2 (Homo sapiens) (UniProt P04839). Nature of the assay: NOX2-dependent H2O2 signal modulators, primary screen, NOX inhibitor project, cell-based, HEK293-NOX2, PMA-stimulated, Amplex Red fluorescence (AID 1159). Note: test concentration not given here. As to conditions: 45 min, higher = more signal, called active from +8 up or from −8 down.
The target in assay [18] is NADPH oxidase 4 (Homo sapiens) (UniProt Q9NPH5). The experiment in a line: NOX4-dependent H2O2 signal modulators, primary screen, NOX inhibitor project, cell-based, HEK293-NOX4, tetracycline-induced, Amplex Red fluorescence (AID 1160). The settings on record: 45 min, higher = more signal, called active from +8 up or from −8 down.
Assay [19] addresses NADPH oxidase 5 (Homo sapiens) (UniProt Q96PH1). The experiment in a line: NOX5-dependent H2O2 signal modulators, primary screen, NOX inhibitor project, cell-based, HEK293-NOX5, Amplex Red fluorescence (AID 1161). As to conditions: HEK293-NOX5, ionomycin, 45 min, higher = more signal.
Assay [20] is described as follows: A549 cell viability effects, profiling panel, calcein-AM fluorescence, 48 h, basal (AID 1162). Note: test concentration not given here. As to conditions: higher = more signal.

Active and inactive are the calls of the source.

NADPH oxidase 5 (Homo sapiens), sequence (Q96PH1 whole entry, looked up): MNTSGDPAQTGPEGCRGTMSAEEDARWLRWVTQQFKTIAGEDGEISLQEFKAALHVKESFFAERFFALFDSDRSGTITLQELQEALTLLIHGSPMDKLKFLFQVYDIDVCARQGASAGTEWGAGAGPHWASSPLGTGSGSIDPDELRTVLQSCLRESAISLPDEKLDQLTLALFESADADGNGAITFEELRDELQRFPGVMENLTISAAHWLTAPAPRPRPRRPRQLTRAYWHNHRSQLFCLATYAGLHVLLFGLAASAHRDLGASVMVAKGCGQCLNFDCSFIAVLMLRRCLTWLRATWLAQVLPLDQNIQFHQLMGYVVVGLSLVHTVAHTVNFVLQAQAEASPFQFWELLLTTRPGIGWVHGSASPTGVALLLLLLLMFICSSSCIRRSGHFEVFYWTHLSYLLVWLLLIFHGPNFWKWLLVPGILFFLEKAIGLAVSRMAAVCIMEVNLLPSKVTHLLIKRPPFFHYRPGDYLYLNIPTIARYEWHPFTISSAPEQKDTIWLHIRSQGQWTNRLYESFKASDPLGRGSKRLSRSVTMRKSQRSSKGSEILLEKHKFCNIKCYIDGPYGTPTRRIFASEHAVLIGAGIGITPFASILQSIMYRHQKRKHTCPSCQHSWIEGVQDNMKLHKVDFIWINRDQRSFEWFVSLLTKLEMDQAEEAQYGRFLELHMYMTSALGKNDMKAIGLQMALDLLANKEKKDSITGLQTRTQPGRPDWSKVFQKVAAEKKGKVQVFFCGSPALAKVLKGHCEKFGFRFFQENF
Torsin-1A (Homo sapiens), sequence (O14656 whole entry, looked up): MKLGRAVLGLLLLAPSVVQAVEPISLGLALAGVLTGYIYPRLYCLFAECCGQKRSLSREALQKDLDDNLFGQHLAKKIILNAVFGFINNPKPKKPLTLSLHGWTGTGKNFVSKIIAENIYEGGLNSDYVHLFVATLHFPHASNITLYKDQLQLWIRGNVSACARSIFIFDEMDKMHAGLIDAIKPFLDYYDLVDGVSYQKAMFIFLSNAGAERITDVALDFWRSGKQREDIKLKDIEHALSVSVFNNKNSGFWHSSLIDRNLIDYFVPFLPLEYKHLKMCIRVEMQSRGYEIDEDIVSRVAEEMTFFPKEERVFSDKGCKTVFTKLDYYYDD
NADPH oxidase 4 (Homo sapiens), sequence (Q9NPH5 whole entry, looked up): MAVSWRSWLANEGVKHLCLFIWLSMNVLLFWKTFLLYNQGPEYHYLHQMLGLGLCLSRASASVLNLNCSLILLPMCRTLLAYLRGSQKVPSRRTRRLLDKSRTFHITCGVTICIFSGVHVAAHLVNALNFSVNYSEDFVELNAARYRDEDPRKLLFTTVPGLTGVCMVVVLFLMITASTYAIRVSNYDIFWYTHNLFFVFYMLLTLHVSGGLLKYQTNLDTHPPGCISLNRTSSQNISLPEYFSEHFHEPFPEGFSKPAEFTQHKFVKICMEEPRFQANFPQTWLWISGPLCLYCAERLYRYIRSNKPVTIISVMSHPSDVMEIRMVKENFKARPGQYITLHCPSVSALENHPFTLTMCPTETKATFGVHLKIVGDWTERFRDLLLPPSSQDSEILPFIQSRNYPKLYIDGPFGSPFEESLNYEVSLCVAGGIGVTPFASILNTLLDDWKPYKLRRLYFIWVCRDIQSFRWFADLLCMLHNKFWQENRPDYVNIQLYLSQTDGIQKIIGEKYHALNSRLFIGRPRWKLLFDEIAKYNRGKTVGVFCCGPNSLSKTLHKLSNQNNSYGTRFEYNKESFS
NADPH oxidase 2 (Homo sapiens), sequence (P04839 whole entry, looked up): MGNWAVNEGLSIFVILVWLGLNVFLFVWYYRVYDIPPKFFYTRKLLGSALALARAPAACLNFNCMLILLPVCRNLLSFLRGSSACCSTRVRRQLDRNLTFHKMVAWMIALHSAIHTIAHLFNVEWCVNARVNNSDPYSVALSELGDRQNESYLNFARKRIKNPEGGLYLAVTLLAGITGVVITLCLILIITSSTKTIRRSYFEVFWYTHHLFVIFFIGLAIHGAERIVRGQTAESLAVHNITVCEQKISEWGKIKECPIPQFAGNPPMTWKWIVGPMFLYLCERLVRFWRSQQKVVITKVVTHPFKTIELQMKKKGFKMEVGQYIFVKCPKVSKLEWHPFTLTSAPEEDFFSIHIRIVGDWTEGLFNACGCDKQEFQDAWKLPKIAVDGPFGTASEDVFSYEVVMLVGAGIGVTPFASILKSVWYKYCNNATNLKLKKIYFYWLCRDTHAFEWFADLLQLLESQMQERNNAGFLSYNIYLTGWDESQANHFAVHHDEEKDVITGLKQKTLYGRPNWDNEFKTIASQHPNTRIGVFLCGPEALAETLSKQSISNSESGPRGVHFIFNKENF
Streptavidin (Streptomyces avidinii), sequence (P22629 whole entry, looked up): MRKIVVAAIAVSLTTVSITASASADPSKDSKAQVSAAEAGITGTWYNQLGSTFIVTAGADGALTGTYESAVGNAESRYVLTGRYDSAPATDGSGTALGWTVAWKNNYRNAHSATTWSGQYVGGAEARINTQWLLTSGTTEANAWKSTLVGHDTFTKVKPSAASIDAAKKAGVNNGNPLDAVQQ

Consider `C=CCC(OC(C)=O)[C@@H]1[C@@H](N(Cc2cc3ccccc3o2)C(=O)c2ccc(-c3ccccc3)cc2)c2cc(OCCCO)ccc2N1C(=O)c1ccc(-c2ccccc2)cc1` (stereo not given in full), for which the composite z-score in assay [1] was 0.0258; in assay [5] it was -0.0123; in assay [6] it was 0.0497; in the assay with Torsin-1A (Homo sapiens) [7] it was -0.347; in the assay with Torsin-1A (Homo sapiens) [8] it was 0.244; in [9], 0.224. Also, the composite z-score in [11] was found to be 0.0038. The z-score in [2] is 0.267 (inactive); in assay [3] it was 0.6 (inactive); in assay [4], -0.625 (inactive); in assay [10], 2.06 (inactive); in assay [12] it was -0.0828 (inactive); in [13], 0.179 (inactive). The z-score was -0.0582 (inactive) in [14]; -0.0337 (inactive) in assay [15]; 0.436 in assay [16]; 0.989 (inactive) in [17]; -1.13 (inactive) in [18]; 0.786 in assay [19]. Besides, the z-score in [20] was 0.0525.
Take `C=CCN1C(=O)[C@@]2(O[C@@H](CCn3cc(CCO)nn3)[C@H]([Si](C)(C)c3ccc(OC)cc3)[C@H]2C)c2cc(NC(=O)c3ccc(OC)cc3)ccc21`: the composite z-score in assay [1] is 0.315; in assay [5] it was 0.441; in assay [6], 0.0497; in the assay with Torsin-1A (Homo sapiens) [7], 0.558; with Torsin-1A (Homo sapiens) [8], 0.437; in assay [9], 1.4. In assay [11], this compound showed a composite z-score of 0.0789. For the same compound, the z-score in [2] was -2.79 (inactive); in assay [3] it was 12.8 (active); in [4] it was -2.29 (inactive); in assay [10], 0.596 (inactive); in assay [12], 12.1 (active); in [13], 2.03 (inactive). Further, the z-score in assay [14] is 1.1 (inactive); in assay [15] it was 0.742 (inactive); in [16] it was 0.157; in assay [17], -0.282 (inactive); in [18], 1.45 (inactive); in [19], 0.367. Besides, the z-score in [20] is -0.0183.
Consider `O=C1c2ccccc2C(=O)c2cc([C@H]3Oc4ccccc4S(=O)(=O)N4CCC[C@@H]34)ccc21`, for which the composite z-score in assay [1] was -0.0879; in assay [5], -0.615; in assay [6], -0.0079; with Torsin-1A (Homo sapiens) [7], -0.474; with Torsin-1A (Homo sapiens) [8] it was -0.122; in assay [9] it was -0.441. In [11], this compound registered a composite z-score of -0.0625. Also, the z-score in [2] was -4.31 (inactive); in assay [3] it was 4.29 (inactive); in assay [4], -1.21 (inactive); in assay [10], 3.11 (inactive); in assay [12] it was 8.47 (active); in assay [13], 0.452 (inactive). The z-score in assay [14] is 0.544 (inactive); in assay [15], -1.29 (inactive); in [16], 1.1; in [17], 0.0288 (inactive); in assay [18], -1.18 (inactive); in assay [19], 0.489. Also, the z-score in assay [20] is 0.326.
For `COC(=O)[C@@]1(CCC(=O)OC(C)(C)C)COC(c2ccc(OCCCO)cc2)=N1`, the composite z-score in [1] was -0.328; in assay [5], -1.44; in assay [6], -0.109; in the assay with Torsin-1A (Homo sapiens) [7], -1.3; with Torsin-1A (Homo sapiens) [8], -0.742; in [9] it was -1.03. In assay [11], this compound had a composite z-score of 0.0721. The z-score in [2] is -0.243 (inactive); in [3], 0.694 (inactive); in assay [4], -1.14 (inactive); in assay [10], 1.06 (inactive); in [12], 21 (active); in [13], 3.26 (inactive). Besides, the z-score in assay [14] is 0.0081 (inactive); in assay [15], 0.613 (inactive); in [16], 0.21; in assay [17], -0.0972 (inactive); in assay [18], 0.562 (inactive); in assay [19], -2.25. In addition, the z-score in [20] was 0.196.
